Reference: PubChem BioAssay AID2625 (National Center for Advancing Translational Sciences (NCATS), 2010)
Records with an inconclusive call do not appear. Active and inactive are the calls of the source. Calls follow the shape of the dose curve; as a rule, active = well fitted curve in the direction sought with a large enough effect; inconclusive = small, poorly fitted or top-dose-only effect, or effect the other way, or another doubt; inactive = no such curve, though single readings can be large or run the other way.

Biological target: Pyruvate kinase PKLR (Homo sapiens) (UniProt P30613)
Experiment: Secondary LDH Assay for Activators of Human Liver Pyruvate Kinase: for Probe SAR
Settings: purified hPK-L, LDH-coupled NADH fluorescence kinetic; series mostly up to 58.2 µM
Excerpt: NIH Chemical Genomics Center [NCGC]
Matthew G. Vander Heiden, M.D., Ph.D. [Harvard Medical School, 77 Avenue Louis Pasteur, Boston, MA 02115]
Human pyruvate kinase liver (hPK-L)enzyme was supplied as a highly purified (>95% pure) preparation from Harvard Medical School and a secondary assay was used to evaluate compounds. This assay couples the formation of pyruvate from hPK-R using lactate dehydrogenase (LDH) and NADH. The depletion of NADH is followed in a fluorescent-based kinetic assay that follows the formation of pyruvate to lactate, as catalyzed LDH. Pyruvate kinase substrates, PEP and ADP, were present in the assay at 0.1 mM and 4 mM respectively. In this kinetic assay initial rates were determined by following the fluorescence of NADH depletion.
NCGC Assay Protocol Summary:
Three uL of substrate mix (final concentration, 50 mM Tris-Cl pH 8.0, 200 mM KCl, 15 mM MgCl2, 0.1 mM PEP, 4.0 mM ADP, and 0.2 mM NADH) was dispensed into black-solid 1536 well plates. 23 nL of compounds were delivered by a pin tool and 1 uL of enzyme mix (final concentrations, 10 nM hPK-L and 1 uM of LDH) was added. Plates were immediately placed in ViewLux (Perkin Elmer) and NADH fluorescence was determined at 30 second exposure intervals for between 3 and 6 minutes. Data were normalized to the uninhibited and EC100 activation using known activators such as fructose-bis-phosphate.

Pyruvate kinase PKLR (Homo sapiens), sequence (P30613 whole entry, looked up): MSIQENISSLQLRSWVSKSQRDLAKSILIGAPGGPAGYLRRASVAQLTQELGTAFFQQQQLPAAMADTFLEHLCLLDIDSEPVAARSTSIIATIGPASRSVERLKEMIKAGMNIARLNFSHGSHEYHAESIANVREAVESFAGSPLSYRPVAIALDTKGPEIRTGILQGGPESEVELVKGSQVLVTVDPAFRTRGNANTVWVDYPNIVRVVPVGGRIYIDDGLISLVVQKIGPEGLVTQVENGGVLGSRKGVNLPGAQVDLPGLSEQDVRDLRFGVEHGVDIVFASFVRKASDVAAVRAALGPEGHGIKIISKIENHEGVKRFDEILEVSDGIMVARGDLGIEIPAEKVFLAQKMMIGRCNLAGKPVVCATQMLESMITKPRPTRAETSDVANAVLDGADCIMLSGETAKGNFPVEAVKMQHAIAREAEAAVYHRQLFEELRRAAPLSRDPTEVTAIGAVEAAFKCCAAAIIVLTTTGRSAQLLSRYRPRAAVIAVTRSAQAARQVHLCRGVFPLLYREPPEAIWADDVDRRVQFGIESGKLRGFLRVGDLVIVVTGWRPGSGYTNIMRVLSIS

outcome, inactive:
O=C1c2ccccc2C(=O)N1Cc1ccccn1
COc1ccc(Nc2c(-c3ccc(C)o3)nc3ccccn23)cc1
Cc1ccc(NS(=O)(=O)c2cccc(Cl)c2)cc1C
COc1cc(F)c(S(=O)(=O)N2CCCN(S(=O)(=O)c3cccc(N)c3)CC2)c(F)c1
O=C1CCc2cc(S(=O)(=O)Nc3ccccc3Cl)ccc2N1
O=C1CCc2cc(S(=O)(=O)Nc3cccc(B(O)O)c3)ccc2N1
Cc1ccc(NS(=O)(=O)c2ccc(Cl)cc2)cc1C
O=C1CCc2cc(S(=O)(=O)Nc3ccccc3F)ccc2N1
Cc1ccc(NS(=O)(=O)c2ccc3c(c2)CCN(C(=O)C(F)(F)F)C3)cc1C
O=C1c2ccccc2C(=O)N1c1cccc2ncccc12
O=S1(=O)N=C(Oc2ccccc2)c2ccccc21
O=C1CCc2cc(S(=O)(=O)Nc3ccc4c(c3)OCCO4)ccc2N1
Cc1ccn2c(NC3CCCCC3)c(-c3ccc(C)o3)nc2c1
O=C1c2ccccc2C(=O)N1c1ccc2ccccc2n1
Cn1c2cc(S(C)=O)sc2c2cnn(Cc3cccc(O)c3)c(=O)c21 (stereo not given)
Cc1ccc(NS(=O)(=O)c2ccc3c(c2)oc(=O)n3C)cc1C
COc1ccccc1N1C(=O)c2ccccc2C1=O
O=C1CCc2cc(S(=O)(=O)Nc3ccc(F)c(Cl)c3)ccc2N1
COc1ccccc1NS(=O)(=O)c1ccc2c(c1)CCC(=O)N2
Cc1cc(NS(=O)(=O)c2ccc3c(c2)CCC(=O)N3)ccc1F
Cc1ccc(NS(=O)(=O)c2cc3c(cc2-c2ccccc2)NC(=O)CO3)cc1C
Cc1cc(C)n2c(Nc3ccccc3)c(-c3ccc(C)o3)nc2n1
O=C1CCc2cc(S(=O)(=O)Nc3cccc(F)c3)ccc2N1
Cc1ccc(C)c(OC2=NS(=O)(=O)c3ccccc32)c1
Cc1ccc2nc(-c3cccs3)c(Nc3ccccc3)n2c1
O=C1CCc2cc(S(=O)(=O)Nc3cc(F)cc(Cl)c3)c(F)cc2N1
Cc1ccc(NS(=O)(=O)c2ccc(-c3ccccc3)cc2)cc1C
Cc1ccc(NS(=O)(=O)c2cc3c(cc2N(C)C)CCC(=O)N3)cc1C
O=C1c2ccccc2C(=O)N1c1cccc2cnccc12
O=C1CCc2cc(S(=O)(=O)Nc3ccc(F)cc3)ccc2N1
Cc1ccc(-c2nc3cnccn3c2Nc2ccc(C(C)C)cc2)o1
Cc1ccc(NS(=O)(=O)c2cc3c(cc2Cl)CCC(=O)N3)cc1C
COc1ccc(NS(=O)(=O)c2ccc3c(c2)CCC(=O)N3)cc1
O=C1CCc2cc(S(=O)(=O)Nc3ccc4ncccc4c3)ccc2N1
O=C1CCc2cc(S(=O)(=O)Nc3cccc(Cl)c3)ccc2N1
O=C1CCc2cc([S+](=O)([O-])NC3CCOCC3)ccc2N1
COc1ccccc1OC1=NS(=O)(=O)c2ccccc21
CC(=O)N1CCCc2cc(S(=O)(=O)Nc3ccc(C)c(C)c3)ccc21
Cc1ccc(NS(=O)(=O)c2cc3c(cc2-c2cn[nH]c2)NC(=O)CO3)cc1C
O=C1CCc2cc(S(=O)(=O)Nc3cccc(C(F)(F)F)c3)ccc2N1
